Results from PubChem BioAssay (Tox21).
Inconclusive results are not listed. Calls of active or inactive are those of the source. Calls come from the whole dose curve; as a rule, active = well fitted cell-killing curve with a large enough effect in the repeat runs (not every such curve was filed as active); inconclusive = weak or mixed curves, or effect the other way; inactive = no such curve, though single readings can be large or run the other way.

Test: qHTS assay to identify small molecule antagonists of the estrogen related receptor signaling pathway with the pleiotropic PPARgamma coactivator (PGC) from Tox21 10K library - cell viability counter screen (AID 1224840); note: nearly all actives have a fitted effect of over 40% in size
Settings: PGC/ERR reporter cells viability, CellTiter-Fluor, 17.5 h; series mostly up to 92.4 µM; viability change, negative = cytotoxic: at the top concentration
From the text: National Center for Advancing Translational Sciences [NCATS]
NIH Chemical Genomics Center [NCGC]
U.S. Environmental Protection Agency [EPA]
National Institutes of Environmental Health Sciences [NIEHS]
National Toxicology Program [NTP]
U.S. Food and Drug Administration [FDA]
Estrogen related receptors (ERRs), the first orphan nuclear receptors discovered, play an important role in the control of cellular energy metabolism. ERRs are required for high-energy production in response to the environmental challenges. The pleiotropic PPARgamma coactivator (PGC) is a major partner of ERR and a key regulator in energy homeostasis. Together they have been implicated in the etiology of metabolic disorders such as Type 2 diabetes and metabolic syndrome. ERR-alpha was also identified as an adverse marker for breast cancer progression; ERR-alpha-positive tumors have a poor prognosis. To screen and to identify environmental compounds that perturb the ERR and PGC/ERR signaling pathways could provide valuable information for potential therapeutic or preventive measures in the treatment of metabolic disease. To differentiate true PGC/ERR antagonists or agonist from cytotoxic substances, the assay is multiplexed with cell viability assay.
Tox21 Assay Protocol Summary:
The PGC/ERR cells were dispensed at 2,000 cells/5 ul/well in 1536-well white plates using a Multidrop dispenser. After the assay plates were incubated at a 37 C/5% CO2 incubator for 6 hours, 23 nL of compounds dissolved in DMSO, positive and negative controls or DMSO only was transferred to the assay plate by a pin tool. The plates were incubated at 37 C for 17.5 hours. 1 ul/well of CellTiter-Fluor reagent was added into the assay plates using a Flying Reagent Dispenser. After 30-minute incubation at 37 C/5% CO2, the fluorescence intensity in the plates was measured using a ViewLux plate reader.
% is set by controls: 0 for no effect and ±100 for the full control effect; potency is the fitted concentration of half-maximal effect.

Structure (SMILES) | viability change, negative = cytotoxic | Potency
CCCCCCCC#N | 3.92% (inactive) | 
CN(C)CCN(Cc1ccc(Cl)cc1)c1ccccn1 | -8.99% [at 42.5 µM] (inactive) | 
CC[N+]1(CC)CCC(=C(c2ccccc2)c2ccccc2)C1C (stereo not given) | -5.67% [at 42.5 µM] (inactive) | 
O=C(O)C1(C(=O)O)CCC1.[NH2-].[NH2-].[Pt+2] | 1.38% [at 42.5 µM] (inactive) | 
CCO[Si](CCCCl)(OCC)OCC | -6.04% (inactive) | 
CC1=CCCC(C)(C)C12CCC(C)O2 (stereo not given) | -0.0256% (inactive) | 
C=C(C)C(=O)OCCO | 1.51% (inactive) | 
CC1CCC(=O)C1=O (stereo not given) | 5.91% (inactive) | 
Brc1c2ccccc2cc2ccccc12 | 1.61% (inactive) | 
C/C=C(/C(=C/C)c1ccc(OC(C)=O)cc1)c1ccc(OC(C)=O)cc1 | -15% [at 42.5 µM] (inactive) | 
Nc1cccc(S(=O)(=O)c2cccc(N)c2)c1 | 5.88% (inactive) | 
Cc1cc(N)c2cc(NC(=O)Nc3ccc4nc(C)cc(N)c4c3)ccc2n1 | -8.14% [at 42.5 µM] (inactive) | 
CCCn1cnc2c1c(=O)n(CCCCC(C)=O)c(=O)n2C | 1.02% [at 42.5 µM] (inactive) | 
CCCCC/C=C\C/C=C\CCCCCCCC(=O)NC(C)c1ccccc1 (stereo not given) | -10.7% [at 42.5 µM] (inactive) | 
CCCCC | 6.8% (inactive) | 
C#Cc1cccc(Nc2ncnc3cc(OCCOC)c(OCCOC)cc23)c1 | -4.24% [at 42.5 µM] (inactive) | 
OC[C@H]1O[C@@H](OCCc2ccc(O)cc2)[C@H](O)[C@@H](O)[C@@H]1O | 7.52% [at 42.5 µM] (inactive) | 
CN(C)CCCN1c2ccccc2Sc2ccccc21 | -19.3% [at 42.5 µM] (inactive) | 
Cc1cccc(C)c1OCC(=O)N[C@@H](Cc1ccccc1)[C@@H](O)C[C@H](Cc1ccccc1)NC(=O)[C@H](C(C)C)N1CCCNC1=O |  | 33.5 µM (active)
CCCCCCCCCCCCCCCCOS(=O)(=O)O | -15% [at 42.5 µM] (inactive) | 

Structure (SMILES) | viability change, negative = cytotoxic | Potency
CCn1cc(C(=O)O)c(=O)c2cnc(N3CCNCC3)nc21 | 10.6% [at 42.5 µM] (inactive) | 
CCOCC(O)COc1ccc(NC(=O)CC[S+](C)C)cc1 (stereo not given) | 2.1% [at 42.5 µM] (inactive) | 
CCNc1cc(O)ccc1C | -11.2% (inactive) | 
CO[C@@H]1[C@H](OC(=O)/C=C/C=C/C=C/C=C/C(=O)O)CC[C@]2(CO2)[C@H]1[C@@]1(C)O[C@@H]1CC=C(C)C | -11.6% (inactive) | 
NC(N)=NCCC[C@H](N)C(=O)O | -6.77% [at 8.39 µM] (inactive) | 
COc1cc(Cl)c(OC)cc1N | -8.93% (inactive) | 
C=C1[C@H]2CC[C@@H]3[C@H]2C(C)(C)CCC[C@]13C | -0.337% (inactive) | 
C#CCN(C)CCCOc1ccc(Cl)cc1Cl | 7.15% [at 42.5 µM] (inactive) | 
Brc1c2ccccc2c(Br)c2ccccc12 | 6.16% [at 8.39 µM] (inactive) | 
O=C(NCC1CN(c2ccc(N3CCOCC3=O)cc2)C(=O)O1)c1ccc(Cl)s1 (stereo not given) | -1.75% [at 42.5 µM] (inactive) | 
O=CC1CC=CCC1 (stereo not given) | 3.04% (inactive) | 
O=C1C(O)=C(O)C(=O)C(O)=C1O | 0.725% [at 42.5 µM] (inactive) | 
CCC(C)O (stereo not given) | 1.86% (inactive) | 
O=C(CS)Nc1ccccc1 | -2.14% [at 42.5 µM] (inactive) | 
CCOC(=O)c1cccnc1 | 0.964% [at 42.5 µM] (inactive) | 
Cc1ccccc1S(=O)(=O)O | 9.74% (inactive) | 
CCN(CC)c1ccc2c(-c3ccccc3C(=O)O)c3ccc(=[N+](CC)CC)cc-3oc2c1 |  | 17.2 µM (active)
CCCCC(CC)CN1C(=O)C2C3C=CC(C3)C2C1=O (stereo not given) | -23.7% (inactive) | 
C[C@@H](c1ncncc1F)C(O)(Cn1cncn1)c1ccc(F)cc1F (stereo not given in full) | -2.57% [at 42.5 µM] (inactive) | 
COc1ccc(C(=O)c2ccc(OC)cc2O)c(O)c1 | -18.2% (inactive) | 
